# Where “and” joins values, the source holds several entries; their conditions need not be identical. Identical values can stand only once. A number with no mark means an inactive call. Records with an inconclusive call do not appear. Entries that show only a call come without a potency. Calls of active or inactive are those of the source. The call rests on the fitted dose curve; in most records, active means well fitted curve in the direction sought with a large enough effect in the repeat runs; inconclusive means weak or mixed curves; inactive means no such curve, though single readings can be large; an effect the other way counts as inactive or inconclusive.
# Key:
# [1] = Caspase-3/7 induction in HepG2 cells by small molecules, qHTS assay (AID 1346978); further: nearly all actives have a fitted effect of over 15% in size
# Method in brief: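 Wild-type HepG2 cells, 2,000/well, settled 5 hr at 37 C and 5% CO2, then compound-treated for 17 hr; caspase-3/7 activity read by luminescent Caspase-Glo 3/7 after 30 min at room temperature.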
# [2] = Caspase-3/7 induction in CHO-K1 cells by small molecules, qHTS cell viability counter screen (AID 1346979); further: nearly all actives have a fitted effect of over 35% in size; further: potency means the concentration at half of the fitted maximal effect
# Method in brief: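 CellTiter-Fluor viability check, qHTS format: wild-type CHO-K1, 16hr compound treatment, 1hr reagent incubation, fluorescence read.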
# [3] = Caspase-3/7 induction in CHO-K1 cells by small molecules, qHTS assay (AID 1346980); further: nearly all actives have a fitted effect of over 15% in size
# Method in brief: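 Wild-type CHO-K1 cells exposed to compounds for 17hr at 37 C, 5% CO2. Caspase-3/7 activity then measured by Caspase-Glo 3/7 luminescence after 30min at room temperature.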
# [4] = Caspase-3/7 induction in HepG2 cells by small molecules, qHTS cell viability counter screen (AID 1346981); further: nearly all actives have a fitted effect of over 30% in size; further: potency means the concentration at half of the fitted maximal effect; on activity change, negative = cytotoxicity: series mostly up to about 92 µM
# Method in brief: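 Steps: seed 2,000 HepG2 cells per well; incubate 5 hr at 37 C; pin-add compounds in DMSO; incubate 16 hr; add CellTiter-Fluor; after 1 hr at 37 C and 5% CO2, read fluorescence.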
# [5] = biological target: Nuclear receptor subfamily 1 group I member 2 (Homo sapiens) (UniProt O75469); experiment: Human pregnane X receptor (PXR) small molecule agonists, qHTS assay (AID 1346982); further: nearly all actives have a fitted effect of over 35% in size; further: potency means the concentration at half of the fitted maximal effect
# Chain of Nuclear receptor subfamily 1 group I member 2 (Homo sapiens) (O75469 whole entry, looked up): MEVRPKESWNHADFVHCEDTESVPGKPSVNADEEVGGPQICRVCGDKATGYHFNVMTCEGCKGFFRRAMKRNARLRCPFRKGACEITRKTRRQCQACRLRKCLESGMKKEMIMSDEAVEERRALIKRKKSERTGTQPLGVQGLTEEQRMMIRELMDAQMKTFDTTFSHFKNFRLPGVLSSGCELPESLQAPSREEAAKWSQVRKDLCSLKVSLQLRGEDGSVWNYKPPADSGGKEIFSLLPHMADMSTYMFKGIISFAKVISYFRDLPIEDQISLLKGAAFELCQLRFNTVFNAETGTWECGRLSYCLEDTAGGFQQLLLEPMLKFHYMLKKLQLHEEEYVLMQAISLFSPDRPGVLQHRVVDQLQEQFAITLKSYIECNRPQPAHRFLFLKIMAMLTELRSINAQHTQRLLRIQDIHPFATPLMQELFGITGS
# Method in brief: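 Agonist mode qHTS: PXR-Luc HepG2 cells plated 5 hr before DMSO-dissolved compounds were pinned in, cultured 24 hr at 37 C, 5% CO2; ONE-Glo luminescence readout.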
# [6] = biological target: Cytochrome P450 2D6 (Homo sapiens) (UniProt P10635); experiment: Cytochrome P450 Family 2 Subfamily D Member 6 (CYP2D6) small molecule antagonists: luciferase reporter qHTS assay (AID 1671196); further: nearly all actives have a fitted effect of over 50% in size; further: potency means the concentration at half of the fitted maximal effect; on activity change, negative = inhibition: series mostly up to about 120 µM
# Chain of Cytochrome P450 2D6 (Homo sapiens) (P10635 whole entry, looked up): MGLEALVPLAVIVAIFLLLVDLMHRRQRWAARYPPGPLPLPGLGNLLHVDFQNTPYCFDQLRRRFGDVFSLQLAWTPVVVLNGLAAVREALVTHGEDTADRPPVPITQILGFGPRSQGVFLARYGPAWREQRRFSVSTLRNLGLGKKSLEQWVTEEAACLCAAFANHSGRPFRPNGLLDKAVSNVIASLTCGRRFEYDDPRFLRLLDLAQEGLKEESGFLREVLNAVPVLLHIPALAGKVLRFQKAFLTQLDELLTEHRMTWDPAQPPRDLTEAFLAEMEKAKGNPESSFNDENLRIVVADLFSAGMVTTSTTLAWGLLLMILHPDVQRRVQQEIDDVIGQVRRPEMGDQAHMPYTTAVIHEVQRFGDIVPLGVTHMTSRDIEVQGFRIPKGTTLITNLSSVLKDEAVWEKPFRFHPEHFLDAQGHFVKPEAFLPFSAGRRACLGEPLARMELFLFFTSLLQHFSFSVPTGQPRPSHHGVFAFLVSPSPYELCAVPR
# Method in brief: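 P450-Glo format: CYP2D6 converts a proluciferin substrate to luciferin in an NADPH-driven reaction lasting 1 h at room temperature. Light output, proportional to CYP2D6 activity, reflects interference by test chemicals.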
# [7] = biological target: Nuclear receptor subfamily 1 group I member 2 (Rattus norvegicus) (UniProt Q9R1A7); experiment: Rat pregnane X receptor (rPXR) activation by small molecules, qHTS assay (AID 1346983); conditions: rPXR luciferase reporter cells, One-Glo luminescence, 24 h; max activation: hits give high values; further: nearly all actives have a fitted effect of over 20% in size
# Chain of Nuclear receptor subfamily 1 group I member 2 (Rattus norvegicus) (Q9R1A7 whole entry, looked up): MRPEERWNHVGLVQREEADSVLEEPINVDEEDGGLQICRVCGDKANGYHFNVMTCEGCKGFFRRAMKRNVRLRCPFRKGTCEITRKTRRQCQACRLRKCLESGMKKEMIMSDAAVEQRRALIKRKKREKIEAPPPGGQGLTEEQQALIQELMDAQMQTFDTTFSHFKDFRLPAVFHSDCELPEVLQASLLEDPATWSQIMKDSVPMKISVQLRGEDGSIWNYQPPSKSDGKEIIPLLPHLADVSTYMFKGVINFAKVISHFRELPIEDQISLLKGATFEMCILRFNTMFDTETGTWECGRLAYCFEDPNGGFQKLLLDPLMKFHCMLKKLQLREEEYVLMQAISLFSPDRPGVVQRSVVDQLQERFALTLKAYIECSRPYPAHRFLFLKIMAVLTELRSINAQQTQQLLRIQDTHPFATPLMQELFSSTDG
# Method in brief: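 Cell-based rPXR activation assay: rPXR cells, 2,000 per well, rested 5hr at 37 C, then exposed to compounds in DMSO for 24 hr at 37 C. Luciferase activity read by One-Glo luminescence after 30 min at room temperature.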
# [8] = biological target: Nuclear receptor subfamily 1 group I member 2 (Homo sapiens) (UniProt O75469); experiment: CYP3A4 induction through human pregnane X receptor (PXR) by small molecules, qHTS assay (AID 1346984); further: nearly all actives have a fitted effect of over 40% in size; further: potency means the concentration at half of the fitted maximal effect
# Method in brief: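 Steps: seed DPX-2 cells, 5 hr at 37C; pin-transfer compounds; 24 hr at 37C; add Luciferin-IPA (3uM final), 3 hr at 37C; add One-Glo, 30 min RT; read luminescence.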
# [9] = biological target: Nuclear receptor subfamily 1 group I member 2 (Homo sapiens) (UniProt O75469); experiment: Human pregnane X receptor (PXR) activation by small molecules, qHTS assay (AID 1346985); further: nearly all actives have a fitted effect of over 40% in size
# Method in brief: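 DPX-2 cells (HepG2 co-transfected with a PXR response element and a CYP3A4-promoter luciferase construct) were seeded at 2,000 per well, rested 5 hr at 37C, then exposed to DMSO-dissolved compounds for 24 hr. Activation was read as luciferase luminescence.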
# [10] = biological target: Cytochrome P450 2C19 (Homo sapiens) (UniProt P33261); experiment: Cytochrome P450 Family 2 Subfamily C Member 19 (CYP2C19) small molecule antagonists: luciferase reporter qHTS assay (AID 1671197); further: nearly all actives have a fitted effect of over 65% in size; further: potency means the concentration at half of the fitted maximal effect; on activity change, negative = inhibition: series mostly up to about 120 µM
# Chain of Cytochrome P450 2C19 (Homo sapiens) (P33261 whole entry, looked up): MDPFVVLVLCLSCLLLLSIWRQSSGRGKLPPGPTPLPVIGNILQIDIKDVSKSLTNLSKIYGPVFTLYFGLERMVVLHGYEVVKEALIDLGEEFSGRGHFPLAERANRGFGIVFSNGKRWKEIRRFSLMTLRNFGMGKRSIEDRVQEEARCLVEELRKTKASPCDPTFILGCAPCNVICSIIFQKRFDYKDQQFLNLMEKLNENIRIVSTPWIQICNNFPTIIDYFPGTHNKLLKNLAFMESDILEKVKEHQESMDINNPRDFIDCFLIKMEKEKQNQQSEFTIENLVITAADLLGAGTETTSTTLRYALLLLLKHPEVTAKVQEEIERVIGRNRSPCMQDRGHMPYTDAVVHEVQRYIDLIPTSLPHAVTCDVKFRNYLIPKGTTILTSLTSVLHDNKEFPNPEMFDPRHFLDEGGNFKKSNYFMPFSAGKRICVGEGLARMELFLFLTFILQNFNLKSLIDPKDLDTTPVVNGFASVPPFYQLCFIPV
# Method in brief: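 Enzyme-substrate mix with proluciferin substrate (P450-Glo CYP2C19 system) preincubated with compounds 10 min at room temperature; NADPH regeneration solution added, 37C for 1 h; detection reagent stops reaction, luminescence read after 20 min. Ketoconazole positive control.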
smiles,measurement,setting,value
OCCN1CN(CCO)CN(CCO)C1,Potency,[1],inactive
same,Potency,[2],inactive
same,Potency,[3],inactive
same,Potency,[4],inactive
same,Potency,[5],inactive
O=C=NCc1cccc(CN=C=O)c1,caspase activation,[1],-0.106% [at 19 µM]
same,"activity change, negative = cytotoxicity",[2],0.691% [at 19 µM]
same,caspase-3/7 activation,[3],-0.138% [at 19 µM]
same,"activity change, negative = cytotoxicity",[4],9.74% [at 19 µM]
same,activation,[5],2.53% [at 19 µM]
C=CC(=C)CC/C=C(\C)CCC=C(C)C,caspase activation,[1],0.847% [at 19 µM]
same,"activity change, negative = cytotoxicity",[2],-0.798% [at 19 µM]
same,caspase-3/7 activation,[3],0.541% [at 19 µM]
same,"activity change, negative = cytotoxicity",[4],-2.86% [at 19 µM]
same,activation,[5],8.17% [at 19 µM]
same,"activity change, negative = inhibition",[6],-7.39% [at 23.6 µM]
O=C(O)CCCCCCC(=O)O,Potency,[1],inactive
same,Potency,[2],inactive
same,Potency,[3],inactive
same,Potency,[4],inactive
same,Potency,[5],inactive
same,Potency,[6],35.9 µM (active)
CC(=O)Oc1ccc(C2(c3ccc(OC(C)=O)cc3)C(=O)Nc3ccccc32)cc1,Potency,[1],inactive
same,Potency,[2],inactive
same,Potency,[3],inactive
same,Potency,[4],inactive
same,Potency,[5],inactive
same,max activation,[7],-4.61% and -2.34%
same,Potency,[8],inactive
same,Potency,[9],inactive
same,Potency,[10],11 µM (active)
CCC1(c2cnc[nH]2)Cc2ccccc2C1,Potency,[1],inactive
same,Potency,[2],inactive
same,Potency,[3],inactive
same,Potency,[4],inactive
same,Potency,[5],inactive
same,Potency,[6],0.977 µM (active)
same,Potency,[10],0.977 µM (active)
C=C/C=C/C=C/CCCCC,caspase activation,[1],-0.0295% [at 19 µM]
same,"activity change, negative = cytotoxicity",[2],-1.73% [at 19 µM]
same,caspase-3/7 activation,[3],0.387% [at 19 µM]
same,"activity change, negative = cytotoxicity",[4],-1.07% [at 19 µM]
same,activation,[5],9.15% [at 19 µM]
same,"activity change, negative = inhibition",[6],-25.6% [at 23.6 µM]
N[C@@H](CSSC[C@H](N)C(=O)O)C(=O)O,caspase activation,[1],0.0664% [at 0.349 µM]
same,"activity change, negative = cytotoxicity",[2],-1.36% [at 0.349 µM]
same,caspase-3/7 activation,[3],0.0732% [at 0.349 µM]
same,"activity change, negative = cytotoxicity",[4],6.72% [at 0.349 µM]
same,activation,[5],-0.742% [at 0.349 µM]
same,max activation,[7],-1.39%
same,Potency,[8],inactive
same,Potency,[9],inactive
same,"activity change, negative = inhibition",[10],-14.3% [at 0.435 µM]
CCN(CC)c1ccc(N)cc1,Potency,[1],inactive
same,Potency,[2],22.3 µM (active)
same,Potency,[3],inactive
same,Potency,[4],25 µM (active)
same,Potency,[5],inactive
same,Potency,[6],13 µM (active)
same,Potency,[10],9.18 µM (active)
O=C1OC(=O)c2ccc3c4c(ccc1c24)C(=O)OC3=O,Potency,[1],inactive
same,Potency,[2],inactive
same,Potency,[3],inactive
same,Potency,[4],inactive
same,Potency,[5],inactive
same,Potency,[6],inactive
same,Potency,[10],inactive
Cc1ccc2ccc3cccc4ccc1c2c34,Potency,[1],inactive
same,Potency,[2],inactive
same,Potency,[3],inactive
same,Potency,[4],inactive
same,Potency,[5],inactive
same,Potency,[6],63.2 µM (active)
same,Potency,[10],28.2 µM (active)
CCCCCCCC/C=C\CCCCCCCC(=O)NCc1ccc(O)c(OC)c1,Potency,[1],inactive
same,Potency,[2],inactive
same,Potency,[3],inactive
same,Potency,[4],inactive
same,Potency,[5],inactive
same,max activation,[7],-4.67%
same,Potency,[8],inactive
same,Potency,[9],inactive
same,Potency,[10],15.5 µM (active)
Nc1ncnc2c1ncn2[C@@H]1O[C@H](COP(=O)(O)O)[C@@H](O)[C@H]1O,Potency,[1],inactive
same,Potency,[2],inactive
same,Potency,[3],inactive
same,Potency,[4],inactive
same,Potency,[5],inactive
same,max activation,[7],-2.61%
same,Potency,[8],inactive
same,Potency,[9],inactive
same,Potency,[6],inactive
same,Potency,[10],inactive
CCOB(OCC)OCC,Potency,[1],inactive
same,Potency,[2],inactive
same,Potency,[3],inactive
same,Potency,[4],inactive
same,Potency,[5],inactive
same,Potency,[6],inactive
same,Potency,[10],inactive
C[Si](C)O[Si](C)C,Potency,[1],inactive
same,Potency,[2],inactive
same,Potency,[3],inactive
same,Potency,[4],inactive
same,Potency,[5],inactive
same,Potency,[6],inactive
same,Potency,[10],inactive
CCOCN(C(=O)CS(=O)(=O)O)c1c(C)cccc1CC,Potency,[1],inactive
same,Potency,[2],inactive
same,Potency,[3],inactive
same,Potency,[4],inactive
same,Potency,[5],inactive
same,Potency,[6],inactive
CCOC(=O)N1CCC(=C2c3ccc(Cl)cc3CCc3cccnc32)CC1,Potency,[1],inactive
same,Potency,[2],43.3 µM (active) and 26.6 µM (active)
same,Potency,[3],inactive
same,Potency,[4],54.5 µM (active)
CC(C)(C)c1cc(CCC(=O)NCCCCCCNC(=O)CCc2cc(C(C)(C)C)c(O)c(C(C)(C)C)c2)cc(C(C)(C)C)c1O,Potency,[1],inactive
same,Potency,[2],inactive
same,Potency,[3],inactive
same,Potency,[4],inactive
same,Potency,[5],inactive
same,Potency,[6],inactive
Clc1ccccc1CN1CCc2sccc2C1,Potency,[1],inactive
same,Potency,[2],inactive
same,Potency,[3],inactive
same,Potency,[4],inactive
O=C(NO)c1ccccc1,Potency,[1],inactive
same,Potency,[2],65.3 µM (active)
same,Potency,[3],inactive
same,Potency,[4],inactive
same,Potency,[5],29.2 µM (active)
COc1cccc(CCc2ccccc2OCC(CN(C)C)OC(=O)CCC(=O)O)c1 (configuration not stated),Potency,[1],inactive
same,Potency,[2],inactive
same,Potency,[3],inactive
same,Potency,[4],inactive
same,Potency,[5],inactive
same,max activation,[7],-1.75%
same,Potency,[8],12.6 µM (active)
same,Potency,[10],34.7 µM (active)
Cc1cn[nH]c1,Potency,[1],inactive
same,Potency,[2],inactive
same,Potency,[3],inactive
same,Potency,[4],inactive
O=c1cccc[nH]1,Potency,[1],inactive
same,Potency,[2],inactive
same,Potency,[3],inactive
same,Potency,[4],inactive
same,Potency,[5],inactive
same,Potency,[6],inactive
same,Potency,[10],inactive
C=CC(=O)OCCN(CC)CC,Potency,[1],inactive
same,Potency,[2],inactive
same,Potency,[3],inactive
same,Potency,[4],inactive
same,Potency,[5],inactive
same,Potency,[6],inactive
same,Potency,[10],inactive
Cc1cccc(N(C)C)c1,Potency,[1],inactive
same,Potency,[2],inactive
same,Potency,[3],inactive
same,Potency,[4],inactive
same,Potency,[5],inactive
same,Potency,[6],inactive
[O]=[Zr],Potency,[1],inactive
same,Potency,[2],inactive
same,Potency,[3],inactive
same,Potency,[4],inactive
same,Potency,[5],inactive
CCCCOc1ccc(C(=O)CCN2CCCCC2)cc1,Potency,[1],inactive
same,Potency,[2],29.8 µM (active)
same,Potency,[3],inactive
same,Potency,[4],inactive
same,Potency,[5],6.68 µM (active)
same,max activation,[7],-1.67%
same,Potency,[8],inactive
same,Potency,[9],inactive
same,Potency,[6],5.49 µM (active)
CC1(C)C(=O)N(CO)C(=O)N1CO,Potency,[1],inactive
same,Potency,[2],inactive
same,Potency,[3],inactive
same,Potency,[4],inactive
same,Potency,[5],inactive
same,Potency,[6],inactive
same,Potency,[10],inactive
O=C1c2c(O)ccc([N+](=O)[O-])c2C(=O)c2c([N+](=O)[O-])ccc(O)c21,Potency,[1],inactive
same,Potency,[2],12.1 µM (active)
same,Potency,[3],inactive
same,Potency,[4],24.1 µM (active)
same,Potency,[5],inactive
same,Potency,[6],31.4 µM (active)
same,Potency,[10],12.5 µM (active)

# Source: PubChem BioAssay (Tox21)
